According to PubChem BioAssay (EPA / NIEHS):
Activity calls are given as the source filed them. The calls were made as follows: active = hit-call score of the fitted dose curve at least 0.9, where 1 is the maximum; inactive = score below 0.9.

What was measured:
[1] = target: Bile acid receptor (Homo sapiens) (UniProt Q96RI1); experiment: ATG_IR1_CIS: Attagene CIS-FACTORIAL HepG2 Assay for human Nuclear Receptor Subfamily 1 Group H Member 4 (NR1H4), IR1 submotif (AID 2282946); conditions: IR1 reporter transcription, actives raise or lower the signal
Chain of Bile acid receptor (Homo sapiens) (Q96RI1 whole entry, looked up): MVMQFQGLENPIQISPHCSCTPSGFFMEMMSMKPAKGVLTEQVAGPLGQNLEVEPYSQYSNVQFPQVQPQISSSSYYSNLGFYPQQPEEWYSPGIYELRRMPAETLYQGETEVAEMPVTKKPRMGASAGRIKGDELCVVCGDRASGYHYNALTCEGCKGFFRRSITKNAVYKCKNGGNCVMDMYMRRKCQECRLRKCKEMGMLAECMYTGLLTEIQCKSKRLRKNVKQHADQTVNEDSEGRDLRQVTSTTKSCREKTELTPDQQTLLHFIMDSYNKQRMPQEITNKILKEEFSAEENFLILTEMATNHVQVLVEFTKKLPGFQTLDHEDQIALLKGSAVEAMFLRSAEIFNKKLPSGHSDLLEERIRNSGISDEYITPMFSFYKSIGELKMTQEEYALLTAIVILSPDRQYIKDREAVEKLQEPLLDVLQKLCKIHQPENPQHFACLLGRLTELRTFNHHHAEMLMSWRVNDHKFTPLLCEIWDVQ
Procedure, shortened: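 HepG2 cells transiently transfected with multiple cis-promoter-driven reporter units to measure endogenous transcription factor activity; 24 h exposure. Reporter mRNA read by RT-PCR, FAM labelling, HpaI digestion and capillary electrophoresis. Bidirectional fit versus DMSO.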

[2] = ATG_GRE_CIS: Attagene CIS-FACTORIAL HepG2 Assay for human Glucocorticoid Response Elements (GRE) (AID 2282947); conditions: HepG2 GRE cis-reporter, Attagene multiplex mRNA; actives raise or lower the signal
Procedure, shortened: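 Transiently transfected HepG2 cells carrying GRE cis-reporter units (endogenous TF activity) dosed 24 h; reporter mRNA quantified by RT-PCR, 6-FAM labelling, HpaI digestion and capillary electrophoresis. Bidirectional fit versus DMSO baseline.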

[3] = ATG_ISRE_CIS: Attagene CIS-FACTORIAL HepG2 Assay for human Interferon Regulatory Factor 1 (IRF1) binding to an Interferon-Stimulated Response Element (ISRE) (AID 2282948); conditions: HepG2 ISRE cis-reporter (Attagene), mRNA transcription readout; actives raise or lower the signal
Procedure, shortened: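 HepG2 cells transiently transfected with multiplexed cis-promoter reporter units; after 24 h compound exposure, reporter mRNA quantified by RT-PCR, FAM labelling, HpaI digestion and capillary electrophoresis. Bidirectional fit versus DMSO baseline.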

[4] = ATG_M_32_CIS: Attagene CIS-FACTORIAL HepG2 Assay for M32 Transcription Factor (Internal Marker) (AID 2282949); conditions: HepG2 Attagene cis-factorial M32 reporter, mRNA; actives raise or lower the signal;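 also: background control marker of the multiplexed CIS panel rather than a real target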
Procedure, shortened: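 HepG2 cells transiently transfected with multiplexed cis-regulated reporter units, dosed 24 h. Reporter mRNA quantified by RT-PCR, 6-FAM labelling, HpaI digestion and capillary electrophoresis; bidirectional fit vs DMSO.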

[5] = ATG_M_06_CIS: Attagene CIS-FACTORIAL HepG2 Assay for M06 Transcription Factor (Internal Marker) (AID 2282950); conditions: HepG2 Attagene CIS-FACTORIAL M06 internal marker reporter; actives raise or lower the signal
Procedure, shortened: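 One of many multiplexed endpoints: HepG2 reporter mRNA after 24 h dosing, detected by RT-PCR and capillary electrophoresis fluorescence; gain or loss of signal analysed against DMSO.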

[6] = target: Hypoxia-inducible factor 1-alpha (Homo sapiens) (UniProt Q16665); experiment: ATG_HIF1a_CIS: Attagene CIS-FACTORIAL HepG2 Assay for human Hypoxia Inducible Factor 1 (HIF1A) (AID 2282951); conditions: HepG2 Attagene cis-factorial HIF1a reporter transcription; actives raise or lower the signal
Chain of Hypoxia-inducible factor 1-alpha (Homo sapiens) (Q16665 whole entry, looked up): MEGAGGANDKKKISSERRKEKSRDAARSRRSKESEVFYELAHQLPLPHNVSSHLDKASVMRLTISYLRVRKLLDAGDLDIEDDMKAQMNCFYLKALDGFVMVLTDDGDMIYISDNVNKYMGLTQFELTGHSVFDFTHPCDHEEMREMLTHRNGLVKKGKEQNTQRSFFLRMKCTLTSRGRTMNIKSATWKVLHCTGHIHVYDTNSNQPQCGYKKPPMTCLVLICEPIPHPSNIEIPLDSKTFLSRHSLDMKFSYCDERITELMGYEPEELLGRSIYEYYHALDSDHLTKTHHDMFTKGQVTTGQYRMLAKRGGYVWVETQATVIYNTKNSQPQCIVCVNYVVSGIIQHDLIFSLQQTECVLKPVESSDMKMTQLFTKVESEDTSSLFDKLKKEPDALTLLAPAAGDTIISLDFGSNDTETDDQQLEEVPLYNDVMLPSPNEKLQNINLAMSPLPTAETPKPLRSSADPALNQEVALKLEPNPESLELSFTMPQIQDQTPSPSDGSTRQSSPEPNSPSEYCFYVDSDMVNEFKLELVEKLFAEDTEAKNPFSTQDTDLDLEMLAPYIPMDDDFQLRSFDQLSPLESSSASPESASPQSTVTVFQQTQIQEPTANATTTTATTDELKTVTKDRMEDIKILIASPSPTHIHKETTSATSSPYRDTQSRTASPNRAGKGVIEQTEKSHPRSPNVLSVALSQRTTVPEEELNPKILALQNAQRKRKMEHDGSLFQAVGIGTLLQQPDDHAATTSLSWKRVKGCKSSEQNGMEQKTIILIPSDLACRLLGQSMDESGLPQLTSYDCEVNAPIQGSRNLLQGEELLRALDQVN
Procedure, shortened: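 Endogenous-TF cis reporter readout, human HepG2 cells, 24 h incubation; mRNA detected via RT-PCR and capillary electrophoresis fluorescence; DMSO-normalised bidirectional fitting.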

[7] = target: Hepatocyte nuclear factor 6 (Homo sapiens) (UniProt Q9UBC0); experiment: ATG_HNF6_CIS: Attagene CIS-FACTORIAL HepG2 Assay for human Hepatocyte Nuclear Factor 6 (HNF6) (AID 2282952); conditions: HepG2 Attagene cis-factorial HNF6 reporter transcription; actives raise or lower the signal
Chain of Hepatocyte nuclear factor 6 (Homo sapiens) (Q9UBC0 whole entry, looked up): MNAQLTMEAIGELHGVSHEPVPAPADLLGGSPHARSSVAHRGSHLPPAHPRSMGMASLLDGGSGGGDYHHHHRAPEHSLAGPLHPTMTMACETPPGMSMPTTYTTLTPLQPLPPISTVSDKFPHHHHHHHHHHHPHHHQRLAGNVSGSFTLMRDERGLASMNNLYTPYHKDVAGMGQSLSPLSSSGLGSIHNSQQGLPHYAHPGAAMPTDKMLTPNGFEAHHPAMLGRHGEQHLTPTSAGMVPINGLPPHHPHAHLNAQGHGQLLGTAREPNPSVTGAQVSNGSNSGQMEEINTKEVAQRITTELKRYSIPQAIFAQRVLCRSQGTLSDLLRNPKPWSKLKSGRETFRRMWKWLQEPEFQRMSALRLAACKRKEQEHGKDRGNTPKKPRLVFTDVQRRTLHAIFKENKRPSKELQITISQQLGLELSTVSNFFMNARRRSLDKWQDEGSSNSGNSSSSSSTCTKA
Procedure, shortened: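 Transiently transfected HepG2 cells expressing cis-regulated reporter transcription units were exposed to chemical for 24 h in a 24-well format. Reporter transcript abundance was determined by fluorescence capillary electrophoresis.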

[8] = target: Heat shock factor protein 1 (Homo sapiens) (UniProt Q00613); experiment: ATG_HSE_CIS: Attagene CIS-FACTORIAL HepG2 Assay for human Heat Shock Transcription Factor 1 (HSE) (AID 2282953); conditions: HepG2 HSE cis-reporter, Attagene RNA transcription; actives raise or lower the signal
Chain of Heat shock factor protein 1 (Homo sapiens) (Q00613 whole entry, looked up): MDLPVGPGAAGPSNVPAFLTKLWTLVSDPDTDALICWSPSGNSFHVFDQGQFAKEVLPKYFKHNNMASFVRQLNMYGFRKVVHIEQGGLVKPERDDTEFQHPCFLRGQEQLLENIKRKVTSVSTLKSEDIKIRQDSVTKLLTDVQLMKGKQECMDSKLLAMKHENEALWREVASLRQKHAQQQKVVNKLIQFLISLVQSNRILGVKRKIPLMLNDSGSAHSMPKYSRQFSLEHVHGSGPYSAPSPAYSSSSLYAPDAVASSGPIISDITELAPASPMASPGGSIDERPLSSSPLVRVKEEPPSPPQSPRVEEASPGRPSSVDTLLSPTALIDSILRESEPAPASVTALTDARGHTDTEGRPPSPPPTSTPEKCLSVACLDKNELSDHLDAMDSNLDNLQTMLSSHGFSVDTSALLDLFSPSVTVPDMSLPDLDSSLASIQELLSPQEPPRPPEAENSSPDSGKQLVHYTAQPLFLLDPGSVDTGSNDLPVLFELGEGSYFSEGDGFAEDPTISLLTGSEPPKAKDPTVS
Procedure, shortened: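 Using HepG2 with transfected cis-driven reporter constructs, compound effects on endogenous factor activity are scored as reporter mRNA change at 24 h. Detection: RT-PCR, HpaI digestion, capillary electrophoresis; bidirectional fitting to DMSO.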

[9] = ATG_MRE_CIS: Attagene CIS-FACTORIAL HepG2 Assay for human Metal Responsive Element (MRE) (AID 2282954); conditions: HepG2 MRE cis-reporter transcription, Attagene multiplex; actives raise or lower the signal
Procedure, shortened: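 HepG2 cells transiently transfected with cis-element-driven reporter units; mRNA measured 24 h after dosing. Reporter transcripts quantified by RT-PCR, FAM labelling, HpaI digestion and capillary electrophoresis; bidirectional fit versus DMSO.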

[10] = ATG_PBREM_CIS: Attagene CIS-FACTORIAL HepG2 Assay for human Phenobarbital-responsive Enhancer Module (PBREM) (AID 2282955); conditions: HepG2 PBREM cis-reporter, Attagene multiplexed transcription; actives raise or lower the signal
Procedure, shortened: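 Readout: reporter mRNA, fluorescent RT-PCR fragments separated by capillary electrophoresis. System: HepG2 transiently transfected with cis-regulated reporter units. Exposure: 24 h. Analysis: bidirectional, DMSO baseline.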

[11] = target: Paired box protein Pax-6 (Homo sapiens) (UniProt P26367); experiment: ATG_Pax6_CIS: Attagene CIS-FACTORIAL HepG2 Assay for human Paired Box 6 (PAX6) (AID 2282956); conditions: HepG2 CIS-FACTORIAL PAX6 reporter transcription, RNA readout; actives raise or lower the signal
Chain of Paired box protein Pax-6 (Homo sapiens) (P26367 whole entry, looked up): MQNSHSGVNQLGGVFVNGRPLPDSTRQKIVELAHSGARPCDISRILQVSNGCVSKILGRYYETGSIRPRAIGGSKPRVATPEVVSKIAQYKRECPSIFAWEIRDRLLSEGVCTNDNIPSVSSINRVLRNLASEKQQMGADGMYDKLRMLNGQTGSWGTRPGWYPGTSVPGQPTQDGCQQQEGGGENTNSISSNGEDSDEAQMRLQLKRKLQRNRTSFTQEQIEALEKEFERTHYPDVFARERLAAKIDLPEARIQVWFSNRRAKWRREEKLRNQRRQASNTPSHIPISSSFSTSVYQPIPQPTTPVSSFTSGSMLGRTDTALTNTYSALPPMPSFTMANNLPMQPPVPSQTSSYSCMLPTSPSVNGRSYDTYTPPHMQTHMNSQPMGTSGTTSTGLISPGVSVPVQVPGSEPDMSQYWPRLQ
Procedure, shortened: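 HepG2 cells transiently transfected with multiplexed cis-promoter reporter units (endogenous TF activity) were dosed for 24 h. Reporter mRNA was quantified by RT-PCR, 6-FAM labeling, HpaI digestion and capillary electrophoresis; bidirectional fitting versus DMSO baseline.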

[12] = ATG_RORE_CIS: Attagene CIS-FACTORIAL HepG2 Assay for human RAR-related Orphan Receptor Element (RORE) (AID 2282959); conditions: HepG2 Attagene cis-factorial RORE reporter, mRNA; actives raise or lower the signal
Procedure, shortened: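 Measured here: transcript induction of a cis-regulated reporter in HepG2 cells transiently transfected via FuGene 6. After 24 h, RNA was processed by RT-PCR and fluorescent capillary electrophoresis; DMSO defined baseline activity.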

[13] = ATG_Sox_CIS: Attagene CIS-FACTORIAL HepG2 Assay for human SRY-box transcription factor (SOX) (AID 2282960); conditions: HepG2 Attagene cis-factorial SOX reporter, mRNA; actives raise or lower the signal
Procedure, shortened: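 Using transiently transfected HepG2 cells, reporter transcription driven by cis elements was assessed 24 h after dosing. Signal was fluorescence of capillary-separated RT-PCR products, with DMSO defining baseline activity.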

[14] = target: Transcription factor Sp1 (Homo sapiens) (UniProt P08047); experiment: ATG_Sp1_CIS: Attagene CIS-FACTORIAL HepG2 Assay for human Specificity Protein 1 (Sp1) (AID 2282961); conditions: HepG2 Sp1 cis-reporter transcription, actives raise or lower the signal
Chain of Transcription factor Sp1 (Homo sapiens) (P08047 whole entry, looked up): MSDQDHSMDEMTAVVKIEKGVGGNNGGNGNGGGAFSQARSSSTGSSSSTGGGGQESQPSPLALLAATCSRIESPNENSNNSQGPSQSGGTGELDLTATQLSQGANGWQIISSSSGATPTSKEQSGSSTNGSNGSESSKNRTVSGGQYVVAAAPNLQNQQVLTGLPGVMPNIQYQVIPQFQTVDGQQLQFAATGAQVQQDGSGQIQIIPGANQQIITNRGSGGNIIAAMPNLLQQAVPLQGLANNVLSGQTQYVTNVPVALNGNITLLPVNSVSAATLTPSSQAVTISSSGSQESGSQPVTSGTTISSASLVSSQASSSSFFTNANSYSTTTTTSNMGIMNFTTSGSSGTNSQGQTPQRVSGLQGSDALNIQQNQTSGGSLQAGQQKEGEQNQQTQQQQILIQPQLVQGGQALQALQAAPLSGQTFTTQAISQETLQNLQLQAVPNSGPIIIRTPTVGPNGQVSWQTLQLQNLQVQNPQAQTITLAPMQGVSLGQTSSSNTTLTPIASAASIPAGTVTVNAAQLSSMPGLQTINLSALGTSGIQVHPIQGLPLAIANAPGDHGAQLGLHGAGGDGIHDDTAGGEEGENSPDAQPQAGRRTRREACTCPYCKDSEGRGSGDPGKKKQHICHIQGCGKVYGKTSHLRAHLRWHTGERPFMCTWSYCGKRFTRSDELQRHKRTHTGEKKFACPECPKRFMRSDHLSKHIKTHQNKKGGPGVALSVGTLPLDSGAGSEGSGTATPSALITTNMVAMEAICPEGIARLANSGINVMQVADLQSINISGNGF
Procedure, shortened: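 After transient transfection of HepG2 cells with cis-promoter reporter units and 24 h chemical treatment, reporter transcripts were quantified by RT-PCR and capillary electrophoresis fluorescence. Gain- and loss-of-signal fitted against DMSO.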

[15] = ATG_SREBP_CIS: Attagene CIS-FACTORIAL HepG2 Assay for human Sterol Regulatory Element Binding (SREBP) (AID 2282962); conditions: HepG2 Attagene cis-factorial SREBP reporter, mRNA; actives raise or lower the signal
Procedure, shortened: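 HepG2 cells transiently transfected with multiplexed cis-element reporter units report endogenous transcription factor activity. After 24 h of chemical exposure, reporter mRNA was quantified by RT-PCR, 6-FAM labelling, HpaI digestion and capillary electrophoresis; bidirectional fits used DMSO as baseline.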

[16] = target: Signal transducer and activator of transcription 3 (Homo sapiens) (UniProt P40763); experiment: ATG_STAT3_CIS: Attagene CIS-FACTORIAL HepG2 Assay for human Signal Transducer and Activator of Transcription 3 (STAT3) (AID 2282963); conditions: HepG2, Attagene cis-factorial STAT3 reporter transcription; actives raise or lower the signal
Chain of Signal transducer and activator of transcription 3 (Homo sapiens) (P40763 whole entry, looked up): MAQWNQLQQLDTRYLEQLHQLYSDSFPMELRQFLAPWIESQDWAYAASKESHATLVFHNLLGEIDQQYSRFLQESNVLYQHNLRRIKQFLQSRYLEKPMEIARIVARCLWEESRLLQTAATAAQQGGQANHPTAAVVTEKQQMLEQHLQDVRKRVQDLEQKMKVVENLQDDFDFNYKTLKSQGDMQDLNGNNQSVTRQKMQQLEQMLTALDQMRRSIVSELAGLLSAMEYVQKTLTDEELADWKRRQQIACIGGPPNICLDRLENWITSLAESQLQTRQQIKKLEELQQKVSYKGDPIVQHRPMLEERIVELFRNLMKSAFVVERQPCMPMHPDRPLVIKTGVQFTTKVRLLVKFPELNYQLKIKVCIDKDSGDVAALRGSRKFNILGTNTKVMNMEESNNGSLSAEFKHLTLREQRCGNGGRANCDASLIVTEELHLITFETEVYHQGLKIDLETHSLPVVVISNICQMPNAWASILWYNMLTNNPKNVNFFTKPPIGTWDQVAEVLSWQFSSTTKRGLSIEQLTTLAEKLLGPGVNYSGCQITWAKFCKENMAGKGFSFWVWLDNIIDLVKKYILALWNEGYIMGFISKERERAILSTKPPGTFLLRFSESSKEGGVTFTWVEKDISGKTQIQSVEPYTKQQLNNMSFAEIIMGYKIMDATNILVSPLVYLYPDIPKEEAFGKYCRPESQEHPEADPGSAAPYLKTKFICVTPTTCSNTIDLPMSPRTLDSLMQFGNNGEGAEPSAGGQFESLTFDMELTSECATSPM
Procedure, shortened: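 HepG2 cells transiently transfected with multiple cis-element-driven reporter units report endogenous transcription factor activity. After 24 h compound exposure, reporter mRNA is measured by RT-PCR, 6-FAM labelling, HpaI digestion and capillary electrophoresis. Fitted bidirectionally versus DMSO.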

[17] = ATG_TA_CIS: Attagene CIS-FACTORIAL HepG2 Assay for human TA Basal Promoter (AID 2282964); conditions: HepG2 Attagene CIS-factorial TA basal promoter reporter; actives raise or lower the signal
Procedure, shortened: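 Transient MRTU transfection of HepG2 preceded 24 h compound exposure. Reporter mRNA levels were then read by RT-PCR with capillary electrophoresis, and this background-control endpoint was fitted bidirectionally to DMSO.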

[18] = ATG_TCF_b_cat_CIS: Attagene CIS-FACTORIAL HepG2 Assay for human T-Cell-Factor with beta-catenin (TCF/b-cat) (AID 2282965); conditions: HepG2 TCF/beta-catenin cis-reporter transcription, actives raise or lower the signal
Procedure, shortened: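 Cells of the HepG2 line carry transiently transfected reporter units whose promoters respond to endogenous factors. Twenty-four hours post-dosing, reporter mRNA induction is measured by fluorescent RT-PCR and capillary electrophoresis, with DMSO as baseline.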

[19] = ATG_PXRE_CIS: Attagene CIS-FACTORIAL HepG2 Assay for human Pregnane X Receptor Element (PXRE) (AID 2282957); conditions: HepG2 Attagene CIS-FACTORIAL PXRE reporter, mRNA; actives raise or lower the signal
Procedure, shortened: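 Cis-element reporter mRNA in human hepatoma HepG2 cells is measured 24 h post-dosing by RT-PCR, primer-extension labeling and capillary electrophoresis; gain or loss of signal is fitted relative to DMSO.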

[20] = ATG_PPRE_CIS: Attagene CIS-FACTORIAL HepG2 Assay for human Peroxisome Proliferator-activated Response Element (PPRE) (AID 2282958); conditions: HepG2 PPRE cis-element reporter, Attagene transcription factor profiling; actives raise or lower the signal
Procedure, shortened: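 After human HepG2 hepatoma cells were transiently transfected with cis-promoter reporter constructs, they were exposed to test chemicals for 24 hours. Reporter RNA was then reverse-transcribed, PCR-amplified, FAM-labeled, HpaI-digested and quantified by capillary electrophoresis.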

Measured: AC50

Nc1ccc(Sc2ccc(N)cc2)cc1
active: [6] 45.3 µM | [9] 77.3 µM | [10] 100 µM | [12] 36.6 µM
not listed: [19] | [20]
inactive: all other assays above

Cc1ccc(N)cc1N
not listed: [6]
inactive: all other assays above

CC1=C(C(=O)Nc2ccccc2)S(=O)(=O)CCO1
active: [1] 58.6 µM | [3] 30.2 µM | [6] 27.2 µM | [7] 45.4 µM | [9] 9.73 µM | [11] 19.9 µM
not listed: [15] | [19]
inactive: all other assays above

CC(O)C(F)(F)C(F)(F)F (stereo not given)
not listed: [6] | [20]
inactive: all other assays above

N#Cc1ccc(O)cc1
not listed: [15] | [18] | [19]
inactive: all other assays above

C=CC(=O)OCC(CC)(COC(=O)C=C)COC(=O)C=C
active: [1] 8.23 µM | [3] 42.4 µM | [9] 9.05 µM | [11] 15.5 µM | [14] 26.2 µM | [15] 27 µM
not listed: [19] | [20]
inactive: all other assays above

CCN(CC)c1ccccc1
not listed: [10] | [15] | [18] | [19] | [20]
inactive: all other assays above

CC(C)Nc1ccc(Nc2ccccc2)cc1
active: [3] 43.2 µM | [8] 49.6 µM
not listed: [15] | [19]
inactive: all other assays above

Oc1ccccc1Br
not listed: [6] | [18]
inactive: all other assays above

O=C(O)C1C(C(=O)O)C2(Cl)C(Cl)=C(Cl)C1(Cl)C2(Cl)Cl (stereo not given)
not listed: [6] | [20]
inactive: all other assays above

CC(O)C#N (stereo not given)
not listed: [6] | [15] | [18]
inactive: all other assays above

C=CC(=O)OCC(F)(F)C(F)F
active: [3] 150 µM | [9] 117 µM | [18] 89.3 µM
not listed: [6] | [20]
inactive: all other assays above

CC(C)CBr
not listed: [6] | [18] | [20]
inactive: all other assays above

CC(C)(C)c1ccccc1OP(=O)(Oc1ccccc1)Oc1ccccc1
active: [1] 26.5 µM | [3] 50.2 µM | [19] 0.576 µM | [15] 11.8 µM
not listed: [6]
inactive: all other assays above

CCCCN(CCCC)N=O
active: [19] 42.7 µM
not listed: [10] | [18] | [20]
inactive: all other assays above
